# Hits are enriched below; roughly 2.8% of the tested compounds scored in any of these assays.
# pPAFAH inh: pPAFAH (human) enzyme inhibition; Q13093; recombinant pPAFAH, FP-rhodamine probe fluorescence polarization; inhibition, % at 3.39 µM; 1.5% of 330,000 active;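 active = inhibition above the mean inhibition across the screen plus 3 SD, cut at about 25% in these data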;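 note: inhibitors block binding of the rhodamine activity-based probe so polarization drops; 0% = enzyme with DMSO and 100% = wells lacking pPAFAH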
# Target sequence (Q13093 whole entry, looked up): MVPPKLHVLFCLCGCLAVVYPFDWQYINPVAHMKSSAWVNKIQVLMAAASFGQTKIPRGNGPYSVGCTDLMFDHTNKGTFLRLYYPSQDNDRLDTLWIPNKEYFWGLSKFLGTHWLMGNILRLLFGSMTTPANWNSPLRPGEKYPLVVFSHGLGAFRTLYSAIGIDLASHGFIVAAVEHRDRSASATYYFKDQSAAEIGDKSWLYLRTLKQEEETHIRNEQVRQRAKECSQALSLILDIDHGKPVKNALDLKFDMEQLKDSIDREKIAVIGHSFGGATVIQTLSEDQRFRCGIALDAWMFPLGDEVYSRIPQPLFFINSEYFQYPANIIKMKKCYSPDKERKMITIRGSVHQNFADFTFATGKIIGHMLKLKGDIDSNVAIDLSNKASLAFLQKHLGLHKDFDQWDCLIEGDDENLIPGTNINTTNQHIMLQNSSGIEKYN
# PAFAH1B2 inh: inhibitors of human PAFAH1B2. P68402. recombinant PAFAH1B2, FP-rhodamine activity probe, fluorescence polarization. inhibition, % at 3.39 µM. 1.2% of 340,000 active;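 active = inhibition above the mean of all tested compounds plus 3 SD, cut at about 24% in these data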;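 note: 0% = enzyme with DMSO and 100% = wells lacking PAFAH1B2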
# PAFAH2 FP inh: PAFAH2 (human) inhibition; Q99487; recombinant PAFAH2, FP-rhodamine activity probe, fluorescence polarization; inhibition, % at 3.39 µM; 0.99% of 340,000 active;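 active = inhibition above the mean over all tested compounds plus 3 SD, cut at about 30% in these data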;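 note: inhibitors block probe labeling of enzyme so polarization drops; 0% = enzyme with DMSO and 100% = wells lacking PAFAH2 protein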
# Fam108B inh: blocks mouse Fam108B hydrolase in RBBP9 counter-screen. 0.33% of 300,000 active. recombinant Fam108B, FP-Rh probe fluorescence polarization. AID 1947. inhibition, % at 9.51 µM;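 active = inhibition above the screen mean inhibition plus 3 SD, computed separately per campaign, cut at about 18% in these data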;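 note: inhibitors lower polarization as less probe binds the enzyme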
# PAFAH1B3 inh: inhibitors of human PAFAH1B3 | inhibition, % at 3.39 µM | 0.28% of 340,000 active | recombinant PAFAH1B3, FP-rhodamine probe, fluorescence polarization;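 active = inhibition above the screen-wide average of all tested compounds plus 3 SD, cut at about 25% in these data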;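 note: 0% = enzyme with DMSO only and 100% = wells lacking PAFAH1B3 protein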
# PME-1 inh: blocks human protein phosphatase methylesterase 1. Q9Y570. recombinant PME-1, FP-Rh probe fluorescence polarization. inhibition, % at 5.9 µM. 0.53% of 320,000 active;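 active = inhibition above the campaign mean of all compounds plus 3 SD, cut at about 26% in these data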;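 note: competitive labeling of PME-1 active site by serine hydrolase directed probe; 0% = PME-1 with DMSO and 100% = wells lacking PME-1 enzyme; inhibitors block probe labeling so polarization falls and inhibition rises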
# PAFAH2 FP conf: confirmation of human PAFAH2 inhibitors. shares compounds with PAFAH2 FP inh. recombinant PAFAH2, FP-rhodamine activity probe, fluorescence polarization. inhibition, % at 3.39 µM. 65% of 2,300 active. AID 493030;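 active = mean inhibition over three repeats above a set limit taken from the earlier primary screen, cut at about 30% in these data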;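 note: inhibitor blocks binding of rhodamine activity probe so polarization falls; 0% = enzyme with DMSO and 100% = wells lacking PAFAH2 protein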
# The depositor's hits bear a star; · = no result shown.
SMILES,pPAFAH inh,PAFAH1B2 inh,PAFAH2 FP inh,Fam108B inh,PAFAH1B3 inh,PME-1 inh,others
O=C(C1=C[C@H](c2ccccc2)C[C@H](OCCCCO)O1)N1CCOCC1,6,-5,2,-2,6,-5,
Cc1cccc(C(=O)OCC(=O)NC(C)CCc2ccccc2)c1 (centres undefined),7,0,46*,-1,3,6,PAFAH2 FP conf=31*
O=C(COC(=O)c1ccc(-c2ccccc2)cc1)Nc1ccccc1-c1ccccc1,2,1,12,-5,3,-2,
O=C(CNC(=O)c1ccc2ccccc2c1)NCc1ccc(F)cc1,-1,6,10,1,12,-1,
CCOc1ccc(S(=O)(=O)/N=C(/Nc2ccc(S(N)(=O)=O)cc2)c2ccccc2)cc1,4,7,44*,·,9,·,PAFAH2 FP conf=23
COc1ccc(NC(=O)CCNS(=O)(=O)c2cc(Br)cnc2N)cc1OC,4,6,4,-2,6,-1,
Cc1cc(C)cc(CC2CC(=O)N(c3cc(C)ccc3C)C2=O)c1 (centres undefined),·,1,4,·,10,·,
COc1ccc2ccccc2c1/C=N/NC(=O)c1cccc(Br)c1,-6,2,-7,-4,-9,-7,
COc1ccc(O)cc1,5,8,-4,·,2,·,
Cc1cc(C(=O)NCc2cccs2)ccc1[N+](=O)[O-],5,5,2,1,-4,-3,
CC(=O)Nc1ccc(S(=O)(=O)NCCC(=O)OCC(=O)N2CCN(C(=O)c3ccco3)CC2)cc1,-3,1,7,1,-3,1,
CN(Cc1ccccc1)S(=O)(=O)c1ccc(Cl)c(C(=O)OCC(=O)NC2CCS(=O)(=O)C2)c1 (centres undefined),4,4,3,·,5,·,
CN(C)C(CNC(=O)c1cccc(S(=O)(=O)N2CC3(C)CC2CC(C)(C)C3)c1)c1ccco1 (centres undefined),4,13,11,-1,3,-12,
CCOc1ccc(OCC)c(S(=O)(=O)n2cnc(C)c2)c1,-4,2,-2,-1,2,8,
Cc1cccc(NC(=O)C(=O)C2C(=O)Nc3ccccc32)c1 (centres undefined),-2,7,36*,0,1,-1,PAFAH2 FP conf=29
CCCCNC(=O)COC(=O)c1cc(Br)ccc1Cl,3,4,16,2,6,-4,
CCCCn1c(NC(=O)CC)c(C#N)c2nc3ccccc3nc21,1,8,-10,-3,-6,2,
COc1ccc(-c2sc3ccc(N4CCOCC4)cc3c2C#CC(C)(C)O)cc1,10,-2,5,·,-2,15,
O=C(CN1c2ccccc2Sc2ccccc21)N/N=C/c1ccc(Cl)cc1Cl,1,-4,4,-5,13,1,
O=C(NCc1ccc(OC(F)(F)F)cc1)C1CCC(=O)N(C2CC2)C1 (centres undefined),·,0,3,·,1,·,
COc1ccc(C(=O)O/N=C(\N)Cc2ccc(Cl)cc2)cc1OC,3,4,74*,0,3,-6,PAFAH2 FP conf=78*
C=CCN(C(=O)CC(NC(C)=O)c1ccccc1)c1nc(-c2ccc(S(C)(=O)=O)cc2)cs1 (centres undefined),3,0,3,-4,12,-1,
c1ccc(COc2ncnc3c2ncn3CCCN2CCN(c3ccccn3)CC2)cc1,·,1,-5,·,8,·,
N#CC1(C#N)C(c2ccccc2)OC23CCCCC2C1(C#N)C(=N)O3 (centres undefined),16,15,26,16,20,9,
COc1ccc(S(=O)(=O)N(C)CC(=O)NCCCn2ccnc2)cc1Cl,1,3,3,8,12,-7,
COc1ccc(CC(=O)OCC(=O)Nc2ccc(Cl)c(S(=O)(=O)N(C)C)c2)cc1,16,10,18,-2,11,0,
O=C(NCC(c1cccs1)N1CCOCC1)c1ccccc1NS(=O)(=O)c1ccc(Cl)c([N+](=O)[O-])c1 (centres undefined),-3,17,43*,-2,13,2,PAFAH2 FP conf=81*
O=C(COC(=O)c1ccc(Cl)nc1)Nc1ccc2c(c1)CCC2,-2,-8,42*,·,10,·,PAFAH2 FP conf=32*
CN(C)c1ccc(C(=O)OCC(=O)Nc2ccc(N3CCOCC3)cc2)cc1,4,2,49*,8,10,1,PAFAH2 FP conf=35*
Cc1c(Cc2ccccc2)sc(/N=C/c2ccc3ccccc3c2)c1C(N)=O,10,-9,-25,-5,-2,-1,

# Screening results deposited in PubChem BioAssay by The Scripps Research Institute Molecular Screening Center.
